Holding throughout (conditions): mRNA level, 48 h; actives raise or lower the signal
Read-out in assay [1]: Bcl-2 (BID) gene, BID (gene 637)
Nature of the assay: LTEA_HepaRG_BID: Life Technologies and Expression Analysis (LTEA) Assay for Bcl-2 (BID) gene using HepaRG (AID 2283476). In outline:
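Gene expression by qRT-PCR in HepaRG cells after 48 h exposure, duplicate wells, eight half-log concentrations topping at 100 uM in 0.5% DMSO. Normalized to ACTB, GAPDH, POLR2A; bidirectional fitting relative to DMSO.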

Read-out in assay [2]: Caspase-3 (Homo sapiens) (UniProt P42574)
Nature of the assay: LTEA_HepaRG_CASP3: Life Technologies and Expression Analysis (LTEA) Assay for cysteine-aspartic acid protease (CASP3) using HepaRG (AID 2283477). In a few lines: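 In HepaRG liver cells dosed for 48 h at up to 100 uM (eight-point, duplicate), CASP3 expression changes are scored by qRT-PCR. Activity is fitted in both directions with 0.5% DMSO as baseline.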

Read-out in assay [3]: Cytochrome P450 (CYP24A1), CYP24A1 (gene 1591)
As to the kind of experiment: LTEA_HepaRG_CYP24A1: Life Technologies and Expression Analysis (LTEA) Assay for Cytochrome P450 (CYP24A1) using HepaRG (AID 2283478). In outline: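 Human liver HepaRG cultures receive each chemical for 48 h across an eight-point half-log series topping at 100 uM in 0.5% DMSO. Induction or suppression of CYP24A1 mRNA is scored relative to vehicle after housekeeping-gene normalization.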

Read-out in assay [4]: Cytochrome P450 (CYP1A2), CYP1A2 (gene 1544)
As to the kind of experiment: LTEA_HepaRG_CYP1A2: Life Technologies and Expression Analysis (LTEA) Assay for Cytochrome P450 (CYP1A2) using HepaRG (AID 2283479). In a few lines:
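Assesses CYP1A2 mRNA in human HepaRG liver cells after 48 h chemical exposure at up to 100 uM. Values come from qRT-PCR with bidirectional curve fitting relative to DMSO.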

Read-out in assay [5]: cysteine-aspartic acid protease (CASP8), CASP8 (gene 841)
As to the kind of experiment: LTEA_HepaRG_CASP8: Life Technologies and Expression Analysis (LTEA) Assay for cysteine-aspartic acid protease (CASP8) using HepaRG (AID 2283480). In a few lines: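 Differentiated HepaRG cells in serum-free induction medium, 48 h exposure, eight-point half-log series from 100 uM in 0.5% DMSO, duplicates. CASP8 mRNA by qRT-PCR, normalized to ACTB, GAPDH, POLR2A; bidirectional fit versus DMSO.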

Read-out in assay [6]: Cytochrome P450 (CYP2B6), CYP2B6 (gene 1555)
Nature of the assay: LTEA_HepaRG_CYP2B6: Life Technologies and Expression Analysis (LTEA) Assay for Cytochrome P450 (CYP2B6) using HepaRG (AID 2283481). In a few lines: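 Using 48 h treatment of HepaRG cells in serum-free induction medium, concentrations spanned half-log steps from 100 uM in 0.5% DMSO vehicle. CYP2B6 mRNA induction or loss is scored by qRT-PCR against DMSO.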

Read-out in assay [7]: Cytochrome P450 2C19 (Homo sapiens) (UniProt P33261)
Nature of the assay: LTEA_HepaRG_CYP2C19: Life Technologies and Expression Analysis (LTEA) Assay for CYP2C19 using HepaRG (AID 2283482). In a few lines:
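Human HepaRG liver cells received test chemicals for 48 h (highest 100 uM, half-log dilutions in 0.5% DMSO). CYP2C19 mRNA induction or loss is read by multiplexed qRT-PCR and fitted in both directions versus vehicle.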

Read-out in assay [8]: CYP2C8 (gene 1558)
Nature of the assay: LTEA_HepaRG_CYP2C8: Life Technologies and Expression Analysis (LTEA) Assay for CYP2C8 using HepaRG (AID 2283483). In outline:
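Differentiated HepaRG cells in serum-free induction medium exposed 48 h in duplicate to 8 half-log concentrations from 100 uM in 0.5% DMSO. CYP2C8 mRNA by qRT-PCR normalized to ACTB, GAPDH, POLR2A; bidirectional fit versus DMSO.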

Read-out in assay [9]: CYP2C9 (gene 1559)
As to the kind of experiment: LTEA_HepaRG_CYP2C9: Life Technologies and Expression Analysis (LTEA) Assay for CYP2C9 using HepaRG (AID 2283484). In outline: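 Differentiated human HepaRG cells in serum-free induction medium were exposed 48 h to chemicals in 8-point half-log series from 100 uM (0.5% DMSO), in duplicate. CYP2C9 mRNA was measured by qRT-PCR, normalized to ACTB/GAPDH/POLR2A, with bidirectional fitting versus DMSO.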

Read-out in assay [10]: CYP2E1 (gene 1571)
Nature of the assay: LTEA_HepaRG_CYP2E1: Life Technologies and Expression Analysis (LTEA) Assay for CYP2E1 using HepaRG (AID 2283485). In outline: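 HepaRG cells, plated 48 h, then exposed 48 h in serum-free induction medium to eight half-log concentrations from 100 uM in 0.5% DMSO, duplicate. CYP2E1 mRNA by qRT-PCR, normalized to ACTB/GAPDH/POLR2A; bidirectional fit versus DMSO.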

Read-out in assay [11]: CYP4A11 (gene 1579)
As to the kind of experiment: LTEA_HepaRG_CYP4A11: Life Technologies and Expression Analysis (LTEA) Assay for CYP4A11 using HepaRG (AID 2283486). In a few lines: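 Readout is CYP4A11 mRNA induction or suppression (qRT-PCR, ACTB/GAPDH/POLR2A normalization) in human HepaRG cells after 48 h chemical treatment, concentrations to 100 uM in 0.5% DMSO, fitted bidirectionally against vehicle.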

Read-out in assay [12]: Cytochrome P450 3A4 (Homo sapiens) (UniProt P08684)
As to the kind of experiment: LTEA_HepaRG_CYP3A4: Life Technologies and Expression Analysis (LTEA) Assay for CYP3A4 using HepaRG (AID 2283487). In a few lines: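 Differentiated HepaRG cells in serum-free induction medium exposed in duplicate for 48 h to 8 half-log concentrations up to 100 uM in 0.5% DMSO. CYP3A4 mRNA measured by qRT-PCR normalized to ACTB, GAPDH and POLR2A; bidirectional fit versus DMSO.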

Read-out in assay [13]: DNA damage-inducible transcript 3 (DDIT3), DDIT3 (gene 1649)
As to the kind of experiment: LTEA_HepaRG_DDIT3: Life Technologies and Expression Analysis (LTEA) Assay for DNA damage-inducible transcript 3 (DDIT3) using HepaRG (AID 2283488). In outline: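 HepaRG cells, 48 h after plating, exposed 48 h in serum-free induction medium to 8 half-log concentrations up to 100 uM in 0.5% DMSO, in duplicate. DDIT3 mRNA measured by TaqMan qRT-PCR, normalized to ACTB, GAPDH and POLR2A. Fitted bidirectionally against DMSO.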

Read-out in assay [14]: Pro-epidermal growth factor (Homo sapiens) (UniProt P01133)
As to the kind of experiment: LTEA_HepaRG_EGF: Life Technologies and Expression Analysis (LTEA) Assay for Epidermal growth factor (EGF) using HepaRG (AID 2283489). In a few lines: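 EGF expression changes in human HepaRG cells are scored by bidirectional fitting relative to 0.5% DMSO controls. Chemicals are tested at eight half-log concentrations up to 100 uM for 48 h in serum-free induction medium.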

Read-out in assay [15]: Early growth response protein 1 (EGR1) transcription factor, EGR1 (gene 1958)
As to the kind of experiment: LTEA_HepaRG_EGR1: Life Technologies and Expression Analysis (LTEA) Assay for Early growth response protein 1 (EGR1) transcription factor using HepaRG (AID 2283490). In outline:
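Differentiated HepaRG cells in serum-free induction medium exposed 48 hours, duplicate, to 8 half-log concentrations up to 100 uM in 0.5% DMSO. EGR1 mRNA measured by TaqMan qRT-PCR, normalized to ACTB, GAPDH, POLR2A; bidirectional fit versus DMSO.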

Read-out in assay [16]: Ezrin (EZR), EZR (gene 7430)
As to the kind of experiment: LTEA_HepaRG_EZR: Life Technologies and Expression Analysis (LTEA) Assay for Ezrin (EZR) using HepaRG (AID 2283491). In outline: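 Differentiated human HepaRG cells, 48 h after plating, were exposed in serum-free induction medium for 48 hours to eight half-log concentrations up to 100 uM in 0.5% DMSO. EZR mRNA was measured by TaqMan qRT-PCR, normalized to ACTB, GAPDH and POLR2A, and fitted bidirectionally against DMSO.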

Read-out in assay [17]: Cytochrome P450 3A7 (Homo sapiens) (UniProt P24462)
Nature of the assay: LTEA_HepaRG_CYP3A7: Life Technologies and Expression Analysis (LTEA) Assay for CYP3A7 using HepaRG (AID 2283492). In outline:
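Cells were thawed, plated, cultured 48 h, then treated for a further 48 h with chemicals (eight-point half-log series from 100 uM, 0.5% DMSO). RNA was isolated and CYP3A7 expression quantified by qRT-PCR normalised to ACTB, GAPDH and POLR2A.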

Read-out in assay [18]: CYP3A5 (gene 1577)
As to the kind of experiment: LTEA_HepaRG_CYP3A5: Life Technologies and Expression Analysis (LTEA) Assay for CYP3A5 using HepaRG (AID 2283493). In outline: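 HepaRG cells, plated 48 h then in serum-free induction medium, dosed in duplicate for 48 h with eight half-log concentrations up to 100 uM in 0.5% DMSO. Gene mRNA by Fluidigm TaqMan qRT-PCR, normalized to ACTB, GAPDH, POLR2A.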

Read-out in assay [19]: Cytochrome P450 4A22 (Homo sapiens) (UniProt Q5TCH4)
Nature of the assay: LTEA_HepaRG_CYP4A22: Life Technologies and Expression Analysis (LTEA) Assay for Cytochrome P450 4A22 (CYP4A22) using HepaRG (AID 2283495). In a few lines:
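Cryopreserved HepaRG cells, plated and cultured 48 h, then switched to serum-free induction medium and treated 48 h (duplicates, up to 100 uM, half-log steps, 0.5% DMSO). Expression change of CYP4A22 was fitted bidirectionally against vehicle.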

Read-out in assay [20]: Fatty Acid-Binding Protein 1 (FABP1), FABP1 (gene 2168)
As to the kind of experiment: LTEA_HepaRG_FABP1: Life Technologies and Expression Analysis (LTEA) Assay for Fatty Acid-Binding Protein 1 (FABP1) using HepaRG (AID 2283494). In outline: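 Differentiated human HepaRG cells exposed 48 h in serum-free induction medium to eight half-log concentrations up to 100 uM (0.5% DMSO), duplicate. FABP1 mRNA by qRT-PCR, normalised to ACTB, GAPDH, POLR2A; bidirectional fitting against DMSO.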

Calls of active or inactive are those of the source. The calls were made as follows: active = hit-call score of the fitted dose curve at least 0.9, where 1 is the maximum; inactive = score below 0.9.

Chain of Caspase-3 (Homo sapiens) (P42574 whole entry, looked up): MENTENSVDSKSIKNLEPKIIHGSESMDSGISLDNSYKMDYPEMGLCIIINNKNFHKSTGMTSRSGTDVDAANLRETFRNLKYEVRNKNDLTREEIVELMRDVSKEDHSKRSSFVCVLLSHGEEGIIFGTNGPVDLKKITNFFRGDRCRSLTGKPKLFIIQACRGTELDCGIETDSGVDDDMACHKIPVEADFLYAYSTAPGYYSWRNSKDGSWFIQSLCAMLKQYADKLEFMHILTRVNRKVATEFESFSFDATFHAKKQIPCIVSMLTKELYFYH
Chain of Cytochrome P450 3A4 (Homo sapiens) (P08684 whole entry, looked up): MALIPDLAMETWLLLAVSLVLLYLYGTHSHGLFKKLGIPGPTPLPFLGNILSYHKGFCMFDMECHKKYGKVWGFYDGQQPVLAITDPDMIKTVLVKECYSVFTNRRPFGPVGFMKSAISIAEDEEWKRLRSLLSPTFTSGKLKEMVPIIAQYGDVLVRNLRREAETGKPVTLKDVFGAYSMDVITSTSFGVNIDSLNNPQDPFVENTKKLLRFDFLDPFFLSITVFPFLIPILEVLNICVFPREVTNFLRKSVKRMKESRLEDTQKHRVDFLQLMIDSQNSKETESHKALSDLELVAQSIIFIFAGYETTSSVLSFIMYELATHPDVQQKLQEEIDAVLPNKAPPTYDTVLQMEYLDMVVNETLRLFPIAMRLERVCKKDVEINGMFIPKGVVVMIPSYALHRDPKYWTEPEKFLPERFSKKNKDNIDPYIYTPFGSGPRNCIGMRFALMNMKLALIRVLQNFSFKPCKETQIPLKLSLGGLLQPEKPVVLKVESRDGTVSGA
Chain of Cytochrome P450 2C19 (Homo sapiens) (P33261 whole entry, looked up): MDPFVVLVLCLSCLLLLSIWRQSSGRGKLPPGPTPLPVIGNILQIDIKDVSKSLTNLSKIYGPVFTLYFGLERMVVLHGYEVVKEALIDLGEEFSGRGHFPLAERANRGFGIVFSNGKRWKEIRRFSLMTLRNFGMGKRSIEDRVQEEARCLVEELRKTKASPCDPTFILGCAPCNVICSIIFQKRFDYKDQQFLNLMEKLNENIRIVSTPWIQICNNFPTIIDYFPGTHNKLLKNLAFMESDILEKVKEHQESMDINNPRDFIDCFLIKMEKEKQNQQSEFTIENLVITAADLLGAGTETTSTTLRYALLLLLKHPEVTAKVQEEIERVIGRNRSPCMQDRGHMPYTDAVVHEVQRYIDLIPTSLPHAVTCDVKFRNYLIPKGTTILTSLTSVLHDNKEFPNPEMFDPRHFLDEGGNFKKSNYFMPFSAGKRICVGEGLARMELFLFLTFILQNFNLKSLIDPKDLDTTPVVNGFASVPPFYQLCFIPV
Chain of Cytochrome P450 3A7 (Homo sapiens) (P24462 whole entry, looked up): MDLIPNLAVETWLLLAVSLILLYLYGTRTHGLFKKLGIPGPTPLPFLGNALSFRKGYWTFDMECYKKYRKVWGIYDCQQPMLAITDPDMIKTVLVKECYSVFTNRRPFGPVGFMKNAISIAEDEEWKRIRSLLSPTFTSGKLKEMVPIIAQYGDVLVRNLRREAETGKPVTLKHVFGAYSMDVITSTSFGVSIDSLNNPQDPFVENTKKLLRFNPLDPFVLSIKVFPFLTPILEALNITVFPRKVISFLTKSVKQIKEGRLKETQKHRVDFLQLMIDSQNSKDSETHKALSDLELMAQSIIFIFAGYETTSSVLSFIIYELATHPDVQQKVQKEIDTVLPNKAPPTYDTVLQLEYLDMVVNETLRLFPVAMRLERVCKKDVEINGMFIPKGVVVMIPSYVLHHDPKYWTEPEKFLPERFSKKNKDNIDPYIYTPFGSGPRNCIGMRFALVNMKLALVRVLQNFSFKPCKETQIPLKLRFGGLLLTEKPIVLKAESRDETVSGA

As to `CNC(=O)Oc1cccc2c1OC(C)(C)O2`, the compound was classed as inactive in [1], in [2], in assay [3], in assay [4], in assay [5] and in [6]. The call in assay [7], in [8], in assay [9], in assay [10], in assay [11] and in [12] was inactive. Moreover, the call in assay [13], in assay [14], in assay [15], in assay [16], in assay [17] and in [18] was inactive. Also, the result in [19] was inactive.
For orientation: AC50 means the concentration at which the activity in the assay is half-maximal. With `CCOP(=S)(OCC)SCCSCC`, the outcome in assay [1], in assay [2], in [3], in assay [4], in assay [5] and in assay [8] was inactive. The call in assay [9], in assay [10], in assay [11], in [13], in [14] and in assay [15] was inactive. In addition, the result in [16], in [17], in assay [18], in assay [20] and in [19] was inactive. Besides, the AC50 was 7.58 µM (active) in assay [6], 22.2 µM (active) in assay [7] and 22.2 µM (active) in assay [12].
Turning to `CCOP(=S)(Oc1cnc(C(C)(C)C)nc1)OC(C)C` (stereo not given), the result in assay [1], in assay [2], in assay [3], in [4], in [5] and in assay [8] was inactive. The compound was called inactive in assay [13], in assay [14], in [15], in assay [16], in assay [17] and in assay [18]. In addition, in assay [19], the compound was classed as inactive. Also, the AC50 is 4.96 µM (active) in [6]; 11.5 µM (active) in assay [7]; 26.8 µM (active) in assay [10]; 50 µM (active) in assay [11]; 13.9 µM (active) in assay [12]; 2.01 µM (active) in assay [20].
`CN(C)NC(=O)CCC(=O)O`: the call in assay [1], in [2], in [3], in assay [4], in assay [5] and in [6] was inactive. Also, the compound was called inactive in assay [7], in [8], in assay [9], in assay [10], in [11] and in assay [12]. Moreover, the outcome in [13], in assay [14], in assay [15], in assay [16], in assay [17] and in assay [18] was inactive. Besides, in assay [19], the call was inactive.
As to `CCC(=O)Nc1ccc(Cl)c(Cl)c1`, the compound was classed as inactive in assay [1], in assay [2], in assay [3], in assay [5], in [8] and in assay [9]. The compound was classed as inactive in assay [12], in assay [13], in assay [14], in assay [15], in [16] and in [17]. Moreover, the compound was called inactive in assay [18] and in assay [19]. Moreover, the AC50 in assay [4] was 33 µM (active); in [6], 12.6 µM (active); in assay [7] it was 32.7 µM (active); in assay [10], 50 µM (active); in [11], 50 µM (active).
Turning to `CCc1cccc(CC)c1N(COC)C(=O)CCl`, the compound was called inactive in assay [1], in assay [2], in assay [3], in assay [4], in assay [5] and in assay [7]. Also, the outcome in [8], in assay [9], in [10], in assay [11], in assay [12] and in assay [13] was inactive. In addition, the outcome in [14], in assay [15], in assay [16], in assay [17], in assay [18] and in assay [19] was inactive. For the same compound, in assay [6], the AC50 was 50 µM (active).
